Assay outcomes deposited in PubChem by National Center for Advancing Translational Sciences (NCATS).
HCMV antiviral – blocks human cytomegalovirus replication | activity change, negative = inhibition, % at 57.5 µM | HFF cells, HCMV-luciferase reporter, 72 h; hits give low values | 410,000 compounds, 4.5% hits; in the data active means activity change below about -60%; inconclusive means no clear call, values can overlap the other calls; inactive means above about -39%
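Two compound doses tested in HFFs infected with HCMV-luciferase, MOI 1 PFU/cell, 72 h at 37C. Lysate luminescence read with OneGlo; data normalized against buffer-only and 10uM Salinomycin inhibitor controls.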
LASV entry inh – blocks Lassa virus binding to or entry into cells; Lassa virus pseudotype entry inhibition, cell reporter; Potency, µM (top dose mostly 37.9 µM), without a hit: at the highest dose activity change, negative = inhibition, most hits filed as inhibitors; 300,000 compounds, 1.2% hits; calls by dose curve; tested in HEK293 cells; further: potency means the concentration at half of the fitted maximal effect; nearly all actives have a fitted effect of over 50% in size
HCV inhibitor – blocks hepatitis C virus. AID 651820. 340,000 compounds, 3.4% hits. Huh7.5.1 HCVcc-Cre infection, luciferase reporter, 44 h. Potency, µM (top dose mostly 41.8 µM), without a hit: at the top dose activity change, negative = inhibition, usual class: inhibitors; active means well fitted inhibition curve with a large enough effect; inconclusive means small, poorly fitted or top-dose-only effect, or another doubt; inactive means no such curve, though single readings can be large or run the other way; further: potency means the concentration at half of the fitted maximal effect
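Seed cells (1,000/well) for 4 h; treat with compound and infect with HCVcc-Cre, moi about 0.5. Incubate 44 h, then detect luciferase activity.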
VACV Venus inh – vaccinia inhibition (Venus reporter) | Vaccinia virus Venus reporter expression, fluorescence | Potency, µM (top dose mostly 36.5 µM), for the others: at the top dose activity change, negative = inhibition, actives largely listed as inhibitors | 330,000 compounds, 0.46% hits; calls by dose curve; tested in A549 cells; further: potency means the concentration at half of the fitted maximal effect; nearly all actives have a fitted effect of over 30% in size
Marburg entry inh – blocks Marburg virus binding to or entry into cells. Marburg virus pseudotyped entry inhibition, cell reporter. 300,000 compounds, 1.8% hits. AID 540276. Potency, µM (series often up to 37.8 µM), for the others: at the highest dose activity change, negative = inhibition, most hits filed as inhibitors; calls by dose curve; tested in HEK293 cells; further: potency means the concentration at half of the fitted maximal effect
Vaccinia mCherry – vaccinia inhibition (mCherry reporter); Potency, µM (doses to about 36.5 µM), for the others: top-dose activity change, negative = inhibition, hits mostly inhibitors; Vaccinia virus mCherry reporter infection, fluorescence; 310,000 compounds, 0.63% hits; AID 720579; calls by dose curve; tested in A549 cells; further: potency means the concentration at half of the fitted maximal effect; nearly all actives have a fitted effect of over 35% in size
Active calls of the source: *; ! = a repeat was not active; [ ] = remark or other dose. Sampled rows, rich in hits. Any-hit rate of the full collection: about 7.8%. On the % scale 0 is the no-effect control and ±100 the full control effect.

For COC(=O)CSc1nnnn1-c1ccccc1 the results were HCMV antiviral -3.7, LASV entry inh -3.3%, HCV inhibitor 7.8%, VACV Venus inh 20.1% and Marburg entry inh inconclusive.
`O=C(CCCc1c[nH]c2ccccc12)N1CCN(S(=O)(=O)c2cccs2)CC1` gave HCMV antiviral -7.3, LASV entry inh -28.0%, HCV inhibitor 12.6µM* and Marburg entry inh -26.5%.
`CCOC(=O)C1=C(CSc2nc3ccccc3s2)NC(=O)NC1c1ccc(OC)cc1` (stereo not given) gave HCMV antiviral -60.0*, LASV entry inh inconclusive, HCV inhibitor inconclusive, VACV Venus inh inconclusive, Marburg entry inh inconclusive and Vaccinia mCherry inconclusive.
CCN1C(=O)c2ccccc2Sc2ccc(NC(=O)c3ccc(Cl)cc3)cc21 was read as HCMV antiviral 12.1, LASV entry inh 18.1%[46.1 µM], VACV Venus inh -11.7% and Vaccinia mCherry -11.7%.
COc1cc(NC(=O)CCc2c(C)nn(-c3ccc4nnc(C)n4n3)c2C)cc(OC)c1OC was read as HCMV antiviral inconclusive, LASV entry inh inconclusive, VACV Venus inh 3.6% and Vaccinia mCherry 5.7%.
For COc1ccc(N/N=C(\C=N\O)C(=O)c2ccc(OC)cc2)cc1 the results were HCMV antiviral -10.5, LASV entry inh 2.82µM*, HCV inhibitor -15.9%, VACV Venus inh inconclusive, Marburg entry inh inconclusive and Vaccinia mCherry -23.2%.
COc1cccc(/C=N/Nc2ccc(C(=O)O)cc2)c1O was read as HCMV antiviral -95.4*, HCV inhibitor 21.3%, VACV Venus inh -13.2% and Vaccinia mCherry -8.6%.
Screening Cc1c(NC(=O)COC(=O)COc2ccc(Nc3ccccc3)cc2)c(=O)n(-c2ccccc2)n1C returned HCMV antiviral -2.7, LASV entry inh -10.4%, HCV inhibitor 15.6%, VACV Venus inh 10.6%, Marburg entry inh inconclusive and Vaccinia mCherry -18.1%.
Screening O=c1c2c(-c3ccc(Cl)cc3)ccnc2[nH]n1-c1ccccc1 returned HCMV antiviral 1.0, LASV entry inh 11.2%[46.1 µM], VACV Venus inh -1.0%, Marburg entry inh 19.4%[46.1 µM] and Vaccinia mCherry -2.7%.
`c1ccc(CNc2ncnc3c2oc2ccccc23)nc1` gave HCMV antiviral 70.1, LASV entry inh inconclusive, HCV inhibitor -4.7% and Marburg entry inh 28.7%.
`Cc1c(C)n(C)c2ccc(C(=O)NCCCN3CCCCC3C)cc12` (stereo not given) gave HCMV antiviral active!, LASV entry inh 1.6%[46.1 µM], HCV inhibitor -8.0%, VACV Venus inh -6.1% and Vaccinia mCherry -5.2%.
For COc1ccc(Cl)cc1NC(=O)CN(C)CC(=O)Nc1c(C)n(C)n(-c2ccccc2)c1=O the results were HCMV antiviral 0.0 and HCV inhibitor 3.55µM*.
`Cc1ccc(-n2nc(C(=O)NCc3ccc(F)cc3Cl)c3c4ccccc4n(C)c3c2=O)cc1` gave HCMV antiviral 3.9, LASV entry inh -7.6%[46.1 µM], VACV Venus inh -13.2%, Marburg entry inh -2.0%[46.1 µM] and Vaccinia mCherry -9.6%.
`CCOC(=O)C(Oc1ccc2c(-c3ccccc3)cc(=O)oc2c1C)c1ccccc1` (stereo not given) gave HCMV antiviral -8.1, LASV entry inh inconclusive, HCV inhibitor inconclusive, VACV Venus inh 3.1%, Marburg entry inh -8.1% and Vaccinia mCherry -0.4%.
N/C(=N\OC(=O)c1cccc2ccccc12)c1ccccn1 was read as HCMV antiviral 26.8, LASV entry inh inconclusive, HCV inhibitor inconclusive, VACV Venus inh -2.3%[7.34 µM], Marburg entry inh inconclusive and Vaccinia mCherry -4.7%[7.34 µM].
Screening CCCCS(=O)(=O)/C=C\C=C/S(=O)(=O)CCCC returned LASV entry inh 11.2µM*, HCV inhibitor 2.51µM*, VACV Venus inh 11.2µM* and Marburg entry inh inconclusive.
`C#CCOCCOCCOCCNc1nc(N2CCN(C(=O)CCCCCCCCCCNC(=O)[C@H]([C@@H](C)CC)n3cc(CCCCCN)nn3)CC2)nc(N2CCN(C(=O)CCCCCCCCCCNC(=O)[C@H](CO)n3cc(CCCCCN)nn3)CC2)n1` gave HCV inhibitor inconclusive, VACV Venus inh 10µM* and Vaccinia mCherry inconclusive.
Screening CCOC(=O)c1c(NC(=O)COC(=O)Cc2c[nH]c3ccccc23)sc(C(=O)N(C)C)c1C returned HCMV antiviral 31.9, LASV entry inh 18.9%, HCV inhibitor 14.1µM*, VACV Venus inh -12.4%, Marburg entry inh 3.7%[46.1 µM] and Vaccinia mCherry -18.2%.
`CC(C)=CCOc1ccc([C@@H]2COc3c(ccc4c3C=CC(C)(C)O4)C2)c(O)c1` gave HCMV antiviral inconclusive, HCV inhibitor 4.47µM*, VACV Venus inh -16.9% and Vaccinia mCherry -22.5%.
`COc1ccc(NC(=O)Nc2cc(-c3cn4cccnc4n3)ccc2C)cc1` gave HCMV antiviral 11.9, LASV entry inh -6.5%[46.1 µM], VACV Venus inh 11.8%, Marburg entry inh inconclusive and Vaccinia mCherry 2.3%.
For Cc1ccccc1-n1c(=O)n(CCc2ccccc2)c(=O)c2[nH]cnc21 the results were HCMV antiviral 0.8 and HCV inhibitor 14.9%.
For O=C(Nc1ccccc1)c1cc2ccc3ccccc3c2s1 the results were HCMV antiviral 152.0, LASV entry inh 10.5%, HCV inhibitor 11.2µM*, VACV Venus inh -12.2%[7.34 µM], Marburg entry inh inconclusive and Vaccinia mCherry -21.9%[7.34 µM].
`CCCc1cc(NC(=O)COC(=O)c2nccnc2N)n(-c2ccccc2)n1` gave HCMV antiviral -103.9* and HCV inhibitor -0.6%.
CCC(C(=O)NC1CCCC1)N(Cc1ccccc1Cl)C(=O)c1snc(C(N)=O)c1N (stereo not given) was read as HCMV antiviral -6.3, HCV inhibitor inconclusive, VACV Venus inh -15.7%, Marburg entry inh inconclusive and Vaccinia mCherry -1.3%.
COCCNc1nc(-c2cccc(OC)c2)nc2ccccc12 was read as VACV Venus inh -20.8% and Vaccinia mCherry -25.4%.
For OCCNc1c2ccccc2nc2ccccc12 the results were HCMV antiviral -100.9*, LASV entry inh -22.3%, HCV inhibitor inconclusive, VACV Venus inh inconclusive, Marburg entry inh inconclusive and Vaccinia mCherry inconclusive.
`CN(CCc1ccccc1)C(=O)c1ccc(NC(=O)Cc2ccc(NC(=O)C3CCN(C(=O)CCc4ccccc4)CC3)cc2)cc1` gave HCMV antiviral -88.4*, HCV inhibitor 25.1µM*, VACV Venus inh inconclusive and Vaccinia mCherry inconclusive.
For CC(=O)Nc1ccc(NC(=O)CSc2nc3ccccc3nc2N2CCC(C)CC2)cc1 the results were HCMV antiviral -6.9, LASV entry inh inconclusive, HCV inhibitor -6.6%, VACV Venus inh -14.4%, Marburg entry inh 1.2%[46.1 µM] and Vaccinia mCherry -29.8%.
`CCN(CC)c1ccc(NC(=O)CN(C)S(=O)(=O)c2cccc3nsnc23)c(C)c1` gave HCMV antiviral -66.6*, LASV entry inh 3.0%[46.1 µM], VACV Venus inh -8.7%[7.34 µM], Marburg entry inh inconclusive and Vaccinia mCherry -7.8%[7.34 µM].
Screening O=C(COC(=O)c1ccc(Br)o1)NCc1ccc2c(c1)OCO2 returned HCMV antiviral 7.0, LASV entry inh 25.7%, HCV inhibitor -6.7%, VACV Venus inh -13.9%, Marburg entry inh -14.7% and Vaccinia mCherry inactive.
Screening CCCc1c(-c2ccccc2)ncn1Cc1ccccc1OC returned HCMV antiviral -17.0, VACV Venus inh 1.8% and Vaccinia mCherry -10.4%.
